# Bioassay records (PubChem BioAssay)
# An excerpt weighted towards active compounds, which were near 5.7% of everything screened.
# ssDAF-12 act: S. stercoralis DAF-12 nuclear receptor activators, primary screen, cell-based, luminescence, HEK293, GRIP1 co-expression, lit1-tk-luc; HEK293 ssDAF-12/GRIP1 lit1-tk-luc reporter; % of 3 µM dafachronic acid response; 370,000 compounds, 1% hits; Nuclear hormone receptor DAF-12 (Strongyloides stercoralis); AID 652126, 2013; activation, % at 6.8 µM;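 active = activation above the mean over all tested compounds plus 3 SD, cut at about 0.9% in these data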
# DAX1 inh-1: DAX1 (NR0B1) inhibitors, primary screen, cell-based, HEK293, Gal4-DAX1, luciferase luminescence | inhibition, % at 6.75 µM | HEK293 Gal4-DAX1 luciferase reporter | 340,000 compounds, 0.99% hits;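 active = inhibition above the mean over all tested compounds plus 3 SD, cut at about 4.2% in these data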;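 also: inhibition shows as a rise in luminescence from relieved DAX1 repression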
# DAX1 inh-2: DAX1 (NR0B1) inhibitors on StAR promoter, primary screen, cell-based, luminescence, SF-1 (NR5A1), full-length DAX-1; HEK293T StAR-luciferase reporter, SF-1/DAX-1 repression relief; inhibition, % at 6.8 µM; 370,000 compounds, 1.1% hits; AID 652010, 2013;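 active = inhibition above the mean over all tested compounds plus 3 SD, cut at about 3.6% in these data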;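 also: higher inhibition means more luminescence from relief of DAX-1 repression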
# AHR act: AHR activators, primary screen, cell-based, luminescence, luciferase reporter, human; AHR-responsive luciferase reporter cells; activation, % at 5 µM; 320,000 compounds, 2.5% hits; in the data active = activation above about 47%
# Target sequence (P35869 whole entry, looked up): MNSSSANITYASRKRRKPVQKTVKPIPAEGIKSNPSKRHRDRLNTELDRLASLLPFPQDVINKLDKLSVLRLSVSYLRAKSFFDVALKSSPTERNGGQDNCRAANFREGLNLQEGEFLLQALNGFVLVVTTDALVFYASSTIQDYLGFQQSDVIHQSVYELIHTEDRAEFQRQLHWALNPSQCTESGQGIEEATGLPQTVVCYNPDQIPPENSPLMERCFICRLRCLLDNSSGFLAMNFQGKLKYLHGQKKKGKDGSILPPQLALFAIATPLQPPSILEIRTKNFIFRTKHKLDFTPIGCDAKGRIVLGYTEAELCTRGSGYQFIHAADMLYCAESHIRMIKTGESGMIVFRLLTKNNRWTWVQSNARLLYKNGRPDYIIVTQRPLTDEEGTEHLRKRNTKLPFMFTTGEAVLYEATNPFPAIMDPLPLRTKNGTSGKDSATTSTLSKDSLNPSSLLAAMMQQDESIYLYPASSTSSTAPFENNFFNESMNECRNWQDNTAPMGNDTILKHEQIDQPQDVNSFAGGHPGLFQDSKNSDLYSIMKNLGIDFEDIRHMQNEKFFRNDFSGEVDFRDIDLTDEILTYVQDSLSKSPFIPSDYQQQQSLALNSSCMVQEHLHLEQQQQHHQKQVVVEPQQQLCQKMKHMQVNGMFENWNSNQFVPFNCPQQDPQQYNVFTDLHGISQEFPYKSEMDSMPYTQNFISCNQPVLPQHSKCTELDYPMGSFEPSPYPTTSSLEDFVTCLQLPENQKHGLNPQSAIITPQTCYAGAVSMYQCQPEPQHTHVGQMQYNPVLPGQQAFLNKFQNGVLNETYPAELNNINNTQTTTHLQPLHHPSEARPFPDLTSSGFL
# hgDAF-12 ag: H. glycines DAF-12 receptor agonists, primary screen, cell-based, luminescence, HEK293, GAL4 fusion, UAS-luciferase | Nuclear hormone receptor DAF-12 (Heterodera glycines), GAL4 fusion | HEK293 GAL4-hgDAF12 UAS-luciferase reporter, agonist luminescence; normalized to butyrate control | activation, % at 6.8 µM | 370,000 compounds, 1.8% hits | AID 687014, 2013;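 active = activation above a cutoff set at the mean of all screened compounds plus 3 SD, cut at about 10% in these data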
# hcDAF-12 act: H. contortus DAF-12 nuclear receptor activators, primary screen, cell-based, luminescence, HEK293, lit1-tk-luc reporter. HEK293 hcDAF-12 lit1-tk-luc reporter; 0% DMSO, 100% Δ7-dafachronic acid. activation, % at 6.8 µM. 370,000 compounds, 1.4% hits. AID 652067, 2013;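 active = activation above the mean of all tested compounds plus 3 SD, cut at about 5.5% in these data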
# Hits are given with their value; n = inactive; x = no result shown.
SMILES,ssDAF-12 act,DAX1 inh-1,DAX1 inh-2,AHR act,hgDAF-12 ag,hcDAF-12 act
O=C(Nc1ccc2c(c1)OCO2)c1ccc2sc([C@H]3C[C@H](O)[C@@H](CO)O3)nc2c1,n,x,n,x,n,n
Cc1cccc(C)c1NC(=O)C(CCc1ccccc1)N1CCN(CCN(C)C)CC1 (stereo not drawn),n,x,n,x,n,n
COc1ccc(Cl)cc1NC(=O)c1noc2c1CCCC2,n,n,n,n,n,n
O=[N+]([O-])c1cccc(C(=Nc2ccccc2)NO)c1,n,n,n,n,n,n
Clc1ccc(CN2CCN(N=Cc3c4ccccc4cc4ccccc34)CC2)cc1,n,x,n,x,n,n
COc1ccc(C(=O)Nc2ccc(-c3cn4ccsc4n3)cc2)cc1S(=O)(=O)N1CCOCC1,n,n,n,n,n,n
COc1cccc(C(=O)N2CCC(n3nccc3NC(=O)CCOc3ccccc3)CC2)c1,n,n,n,n,n,n
O=C(CSc1ncn(-c2ccccc2)n1)NCc1ccccc1,n,n,n,n,n,n
COc1ccc(Cl)cc1NC(=O)c1noc(C)c1[N+](=O)[O-],x,n,x,55,x,x
N#Cc1cc(-c2ccccc2)nc(N2CCNCC2)n1,n,n,n,50,n,n
Cc1[nH]c2ccccc2c1-c1csc(NC(=O)CN2CCOCC2)n1,n,n,n,70,n,n
CC(C)(C)n1ncc2c(=O)n(CC(=O)NCc3ccccc3Cl)cnc21,n,n,n,n,n,6.1
COc1ccccc1C(=O)NNC(=O)c1cccc(C)c1,1.1,n,n,n,n,n
COCc1cc(N2CCNC[C@@H]2C)ccc1N1CCS(=O)(=O)CC1,n,x,n,x,n,n
S=C(NCc1ccccn1)Nc1ccc(Br)cc1Cl,n,5.6,n,n,n,n
COc1ccccc1NC(=O)C(=O)NCc1ccccc1Cl,n,n,n,n,n,n
Cc1ccc(C(=O)n2ccc3ccc(-c4ccc5ccn(Cc6ccccc6)c5c4)cc32)cc1,n,x,n,x,n,6.2
COc1ccc(NC(=O)c2c(C)nn(-c3ccccc3)c2Cl)cc1,n,5.1,n,n,n,n
CCCCN(C(=O)CC1CCCC1)c1c(N)n(CCCC)c(=O)[nH]c1=O,n,n,n,n,n,n
CCOc1ccc(OCC)c(NC(=O)CSc2nnnn2CC)c1,n,4.3,n,n,n,n
COc1ccc(CCNC(=O)c2ccc(CS(=O)Cc3ccc(Cl)cc3)o2)cc1OC (stereo not drawn),n,n,n,n,n,n
CCOc1cccc2cc(-c3csc(NC(=O)CCC(=O)NCCCN4CCC(C)CC4)n3)c(=O)oc12,x,x,x,n,x,x
COc1ccc(NC(=O)/C(C#N)=C/c2ccc[nH]2)c(OC)c1,n,n,n,n,n,6.5
Nc1ccc2c3c(cccc13)CC2,n,n,n,55,n,n
O=C(NCCc1c[nH]c2ccccc12)c1cncc(Br)c1,n,n,n,49.3,n,n
SMILES,ssDAF-12 act,DAX1 inh-1,DAX1 inh-2,AHR act,hgDAF-12 ag,hcDAF-12 act
C=CCC12C=C(OC)C(=O)C(C1=O)C(c1ccc(OC)cc1)C2C (stereo not drawn),n,x,n,x,n,n
Clc1cccc(Cc2c(-c3cccc(Br)c3)nc3ccc(Cl)cn23)c1,n,x,n,x,n,n
O=C(Nn1c(-c2ccccc2)nc2ccccc2c1=O)c1ccco1,n,n,n,58,n,n
COc1ccc(NC(=O)CCC(=O)OC(C(=O)c2ccccc2)c2ccccc2)cc1 (stereo not drawn),n,n,n,n,n,n
Cc1ccc(NC(=O)Nc2nc3ccc(S(C)(=O)=O)cc3s2)cc1,n,n,n,x,n,n
CC(C)C[C@H]1CNC(=O)C(=O)N1C[C@@H]1CCCN1C[C@H](Cc1ccccc1)N1C[C@H](CC(C)C)N(CC2CCCCC2)C(=O)C1=O,n,x,n,x,n,n
CCOc1ccccc1Nc1cc(C)nc2ccc(C)cc12,n,n,n,47.6,n,n
